Screening results: PubChem, National Center for Advancing Translational Sciences (NCATS)
Epigenetic reg = Quantitative High-Throughput Screen for Regulators of Epigenetic Control; murine LDR cells, GFP reporter derepression, 30 h; Potency, µM (highest dose often 53.9 µM), for the others: top-dose GFP activation, hits mostly activators; 280,000 tested, 0.2% active; AID 1865, 2009; also: % of control where 0% means no effect; nearly all actives have a fitted effect of over 60% in size
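Derepression of a silenced CMV-GFP reporter in murine LDR cells is scored by enumerating GFP-positive cells with a laser-scanning microplate cytometer after 30 hours of treatment at 37 C.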
PINK1 expr mod = A Quantitative High throughput Screen to Identify Chemical Modulators of PINK1 Expression. PINK1 immunofluorescence, high-content cytometry, 24 h. Potency, µM (highest dose often 76.6 µM), inactives show at the top dose activation (PINK1 increase), actives largely listed as activators. 410,000 tested, 0.2% active. AID 624263, 2012; active = well fitted activation curve with a large enough effect; inconclusive = small, poorly fitted or top-dose-only effect; cell line not stated here; also: % of control where 0% means no effect; nearly all actives have a fitted effect of over 65% in size
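Decision-based qHTS: stable cells, 24 h exposure to five compound concentrations, CCCP as control. Fixed cells stained for PINK1 plus nuclear, mitochondrial and cell markers, cytometer read.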
Vif-A3G inh = qHTS for Inhibitors of Vif-A3G Interactions: qHTS. 410,000 tested, 0.076% active. HeLa A3G-eYFP + Vif (tagged APOBEC3G with the HIV-1 protein that degrades it), YFP fluorescence, overnight. AID 602310, 2012. Potency, µM (top dose mostly 46.1 µM), for inactives: at the top dose activity, negative = active, usual class: inhibitors. DNA dC->dU-editing enzyme APOBEC-3G (Homo sapiens), Q9HC16; also: % is scaled to controls: 0 for no effect and ±100 for the full control effect; nearly all actives have a fitted effect of over 60% in size
Target sequence (Q9HC16 whole entry, looked up): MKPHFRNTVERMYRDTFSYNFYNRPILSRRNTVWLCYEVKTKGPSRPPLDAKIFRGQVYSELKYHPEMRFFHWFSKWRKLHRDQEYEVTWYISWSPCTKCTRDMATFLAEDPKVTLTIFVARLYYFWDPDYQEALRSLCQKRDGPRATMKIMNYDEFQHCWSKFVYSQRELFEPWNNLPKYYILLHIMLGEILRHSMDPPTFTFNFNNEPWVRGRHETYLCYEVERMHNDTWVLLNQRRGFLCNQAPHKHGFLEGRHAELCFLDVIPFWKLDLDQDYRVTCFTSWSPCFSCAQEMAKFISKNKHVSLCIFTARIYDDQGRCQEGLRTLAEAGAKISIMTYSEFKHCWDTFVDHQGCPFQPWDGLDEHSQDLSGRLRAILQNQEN
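HeLa cells stably expressing Vif and C-terminally eYFP-tagged A3G, seeded overnight at 37 deg C, then exposed to compound by pintool overnight at 37 deg C. Rise in yellow fluorescence (Ex 488/Em 500-530, Acumen) marks blocked Vif-driven A3G degradation.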
Vif-A3F inh = qHTS for Inhibitors of Vif-A3F Interactions: qHTS | AID 602313, 2012 | Potency, µM (titrated, usually from 46.1 µM), without a hit: top-dose activity, negative = active | HeLa A3F-eYFP + Vif (tagged APOBEC3F with the HIV-1 protein that degrades it), YFP fluorescence increase | 390,000 tested, 0.2% active; also: % of control where 0% means no effect; nearly all actives have a fitted effect of over 65% in size
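Fluorescence increase (Ex 488/Em 500-530) after overnight compound treatment at 37 deg C flags inhibition of Vif-driven A3F-eYFP loss in stable HeLa A3F-eYFP/Vif cells seeded overnight beforehand.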
Active calls of the source: *; [ ] = dose if it differs, or a comment. Hits are enriched below; roughly 0.52% of the tested compounds scored in any of these assays. Unless noted, calls follow the shape of the dose curve; as a rule, active = well fitted curve in the direction sought with a large enough effect; inconclusive = small, poorly fitted or top-dose-only effect, or another doubt; inactive = no such curve, though single readings can be large; an effect the other way counts as inactive or inconclusive. Potency is read from the fitted curve at half-maximal effect.

Screening CCCCCOc1ccc(NC(=O)c2cc(SC)ccc2Cl)cc1 returned Epigenetic reg 0.0%, PINK1 expr mod 14.1µM*, Vif-A3G inh -7.9% and Vif-A3F inh 5.7%.
For O=C(NCCc1ccccn1)C1CC12CCN(C(=O)c1c(F)cccc1Cl)CC2 (stereo unspecified) the results were PINK1 expr mod 0.8%.
Screening Cn1cc(C2=C(c3ccc(Cl)cc3Cl)C(=O)NC2=O)c2ccccc21 returned Epigenetic reg 14.1µM*, PINK1 expr mod 2.1%, Vif-A3G inh inconclusive and Vif-A3F inh inconclusive.
Screening CCc1ccc(-n2c(SCC(=O)c3ccc4c(c3)NC(=O)CO4)nc3ccccc3c2=O)cc1 returned Epigenetic reg inconclusive, PINK1 expr mod 4.2%, Vif-A3G inh 0.5% and Vif-A3F inh inconclusive.
CN(C)c1ccc(C2C=C(c3ccccc3)Nc3nnnn32)cc1 (stereo unspecified) was read as Epigenetic reg 9.3%, PINK1 expr mod 4.2%, Vif-A3G inh inconclusive and Vif-A3F inh 25.1µM*.
For COc1cc(OC)c(OC)cc1CN1CCOc2ccc(CN3CCN(C(C)=O)CC3)cc2C1 the results were PINK1 expr mod -0.3%.
`COc1cccc(-c2nc3cc4c(cc3cc2CN(C(=O)c2csc(C)n2)C2CC2)CCC4)c1OC` gave PINK1 expr mod 0.6%.
CCc1cc(C(=O)NCC2Cc3cccc(-c4ccc(C(=O)OC)cn4)c3O2)no1 (stereo unspecified) was read as PINK1 expr mod 0.5%.
For COc1ccc(OC)c(CN2C[C@H](Sc3ccc(F)cc3)C[C@H]2C(=O)N(C)C)c1 the results were PINK1 expr mod -0.7%.
`COc1cc(Br)c(/C=C(\C#N)c2nc3ccccc3[nH]2)cc1OC` gave Epigenetic reg 5.6%, PINK1 expr mod 2.8%, Vif-A3G inh -23.5% and Vif-A3F inh 25.1µM*.
For Cc1nn(-c2ccccc2)c(C)c1CC(=O)NCC1Cc2cc(F)cc(-c3cccnc3)c2O1 (stereo unspecified) the results were PINK1 expr mod 0.1%.
For CCCCn1c(NC(=O)c2ccccc2Cl)c(C#N)c2nc3ccccc3nc21 the results were Epigenetic reg -1.1%, PINK1 expr mod 39.8µM*, Vif-A3G inh inconclusive and Vif-A3F inh inconclusive.
For Cc1ccc(C)c(CN2C[C@H](Sc3ccccn3)C[C@H]2C(=O)Nc2ccc3sc(C)nc3c2)c1 the results were PINK1 expr mod -0.1%.
`CCC(=O)Nc1ccc2c(c1)C(=O)N(C1CCCCC1)C2=O` gave Epigenetic reg -1.1%, PINK1 expr mod 3.55µM*, Vif-A3G inh -3.5% and Vif-A3F inh 0.4%.
Cc1cc(-c2ccccc2)c2c3c(c(-c4ccccc4)n2n1)c(=O)n(C)c(=O)n3C was read as Epigenetic reg inconclusive, PINK1 expr mod inconclusive, Vif-A3G inh inconclusive and Vif-A3F inh 25.1µM*.
`Cc1ccc(NC(=O)/C(C#N)=C\c2ccc(-c3ccc(Cl)cc3)o2)c(C)c1` gave Epigenetic reg 3.55µM*, PINK1 expr mod 0.2%, Vif-A3G inh -6.2% and Vif-A3F inh 3.16µM*.
For O=C(N/N=C/c1ccc(-c2ccc([N+](=O)[O-])cc2)o1)[C@H]1C[C@@H]1c1ccccc1 the results were Epigenetic reg inconclusive, PINK1 expr mod inconclusive, Vif-A3G inh -5.9% and Vif-A3F inh 7.08µM*.
For Cc1cccnc1NCc1ccc(O)c2ncccc12 the results were Epigenetic reg 6.31µM*, PINK1 expr mod 14.1µM*, Vif-A3G inh -16.5% and Vif-A3F inh 0.0%.
COc1cc(=O)n2c(c1C(=O)N(C)C(C)c1ccco1)CCN(C(=O)c1ccc(C(C)=O)cc1)CC2 (stereo unspecified) was read as PINK1 expr mod -0.1%.
`COCC1CCCN(Cc2ccc3c(c2)CN(C(=O)c2cccnc2OC)CCO3)C1` (stereo unspecified) gave PINK1 expr mod 0.0%.
For COCCCn1c(=O)/c(=C\c2ccc(OC(F)F)c(OC)c2)s/c1=C(/C#N)C(N)=O the results were Epigenetic reg inconclusive, PINK1 expr mod 11.3%, Vif-A3G inh 0.0% and Vif-A3F inh 2.0%.
`O=C(CC1CC2CCC1C2)Nc1nc(-c2ccccn2)cs1` (stereo unspecified) gave Epigenetic reg 3.9%, PINK1 expr mod 6.6%, Vif-A3G inh 1.1% and Vif-A3F inh 12.6µM*.
Screening CCOC(=O)/C(C#N)=N\Nc1cc(Cl)ccc1OC returned Epigenetic reg inconclusive, PINK1 expr mod 11.0%, Vif-A3G inh -4.8% and Vif-A3F inh 10µM*.
Screening COc1ccc2nc(NCc3ccccc3)[nH]c2c1 returned Epigenetic reg -1.0%, PINK1 expr mod 15.8µM*, Vif-A3G inh inconclusive and Vif-A3F inh -9.5%.
`COc1ccc2cc(C(=O)C3CCCN(Cc4ccccn4)C3)ccc2c1` (stereo unspecified) gave Epigenetic reg 1.1%, PINK1 expr mod -1.2%, Vif-A3G inh -6.8% and Vif-A3F inh 28.2µM*.
For COc1cc(CN2CCOc3ccc(CN4CCC(O)(c5cccnc5)CC4)cc3C2)cc(OC)c1 the results were PINK1 expr mod 0.5%.
Screening Cc1c(C(=O)N2CCCCC2)sc2ncnc(NCCN(C)C)c12 returned PINK1 expr mod 0.6%.
Screening Cc1nn(C)cc1CNc1nc(C)c(-c2ccn(CC3COc4ccccc4O3)n2)s1 (stereo unspecified) returned PINK1 expr mod -0.6%.
`COc1cccc(C2(CC(=O)N3CCC(c4nc5ccc(F)cc5[nH]4)CC3)CC(=O)N(C)C2=O)c1` (stereo unspecified) gave PINK1 expr mod 1.5%.
For Oc1c(CN2CCOCC2)cc(COCc2ccccc2)c2cccnc12 the results were Epigenetic reg 3.98µM*, PINK1 expr mod -0.8%, Vif-A3G inh -9.7% and Vif-A3F inh inconclusive.
CCn1cc([N+](=O)[O-])c(C(=O)Nc2nc(-c3ccc(C)c(C)c3)c(C)s2)n1 was read as Epigenetic reg 2.9%, PINK1 expr mod 2.82µM*, Vif-A3G inh -4.1% and Vif-A3F inh -5.1%.
Screening COc1ccccc1CCNc1ncnc2sc(C(=O)N3CCCC3)c(C)c12 returned PINK1 expr mod 0.3%.
Cc1ccc2nc(NCc3ccccc3)[nH]c2c1 was read as Epigenetic reg 0.4%, PINK1 expr mod 13.2%, Vif-A3G inh inconclusive and Vif-A3F inh -25.4%.
Screening CN(C)S(=O)(=O)c1cccc(NC(=S)Nc2ccc(Cl)cc2Cl)c1 returned Epigenetic reg 1.4%, PINK1 expr mod 15.8µM*, Vif-A3G inh -0.9% and Vif-A3F inh -1.0%.
For O=C(c1ccccc1-n1cccn1)N1CCOc2ccc(CN3CCOCC3)cc2C1 the results were PINK1 expr mod 0.7%.
`Cc1cccc2cc(C#N)c(SCC(=O)Nc3ccccc3N3CCOCC3)nc12` gave Epigenetic reg -2.0%, PINK1 expr mod 20.1%, Vif-A3G inh -11.4% and Vif-A3F inh -11.8%.
